Source: PubChem BioAssay
BAZ2B block: BAZ2B (human) inhibition; 360,000 tested, 4.4% active; Potency, µM (doses to about 114 µM), for inactives: top-dose activity change, negative = inhibition, usual class: inhibitors; AlphaScreen BAZ2B-H3K14Ac peptide displacement; Q9UIF8; AID 504333; also: potency is read from the fitted curve at half-maximal effect; % is scaled to controls: 0 for no effect and ±100 for the full control effect; nearly all actives have a fitted effect of over 60% in size
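Complex of BAZ2B and biotin-H3K14Ac (50 nM apiece) forms over 30 min at RT, then faces library compounds up to 110 uM for another 30 min; AlphaScreen beads added, 20 min dark incubation, luminescence read.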
PLK1 PBD inh: blocks phosphopeptide binding to human PLK1 polo-box domain | P53350 | Plk1 PBD binding of FITC phosphopeptide, fluorescence polarization | 360,000 tested, 2.8% active | Potency, µM, inactives show max response, negative = inhibition, hits mostly inhibitors; also: potency is read from the fitted curve at half-maximal effect; series mostly up to about 57 µM; % is scaled to controls: 0 for no effect and ±100 for the full control effect; nearly all actives have a fitted effect of over 65% in size
JMJD2A Tudor: blocks the human JMJD2A Tudor domain. Potency, µM (titrated, usually from 114 µM), for inactives: at the top dose activity change, negative = inhibition, most hits filed as inhibitors. O75164. AlphaScreen JMJD2A-Tudor / H3K4me3 peptide binding. AID 504339. 390,000 tested, 4.4% active; also: potency is read from the fitted curve at half-maximal effect; % is scaled to controls: 0 for no effect and ±100 for the full control effect; nearly all actives have a fitted effect of over 50% in size
HP1b chromo inh: HP1-beta chromodomain-methylated histone interaction inhibition; P83916; AlphaScreen HP1-beta / biotin-H3K9me3 peptide binding; Potency, µM (doses to about 114 µM), for the others: top-dose activity change, negative = inhibition, actives largely listed as inhibitors; 390,000 tested, 0.56% active; also: potency is read from the fitted curve at half-maximal effect; nearly all actives have a fitted effect of over 70% in size
Target sequence (P83916 whole entry, looked up): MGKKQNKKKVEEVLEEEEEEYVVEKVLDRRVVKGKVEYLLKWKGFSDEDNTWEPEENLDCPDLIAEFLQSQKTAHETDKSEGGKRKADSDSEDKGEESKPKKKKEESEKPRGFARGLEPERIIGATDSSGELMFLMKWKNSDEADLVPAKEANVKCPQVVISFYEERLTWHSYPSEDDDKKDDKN
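AlphaScreen: HP1-beta (50 nM) preformed 30 min with biotin-H3(1-18)K9me3 peptide (50 nM) in PBS pH 7.4, 0.01% Tween-20. Compound added for 30 min at RT, then streptavidin donor/nickel chelate acceptor beads (10 ug/mL) for 30 min.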
GCN5L2 inh: GCN5L2 (KAT2A) acetyltransferase inhibition; Potency, µM (top dose mostly 58.9 µM), for the others: top-dose activity change, negative = inhibition, usual class: inhibitors; 390,000 tested, 0.21% active; GCN5L2 HAT assay, ThioGlo1 CoA-SH fluorescence; Q92830; AID 504327; also: potency is read from the fitted curve at half-maximal effect; % is scaled to controls: 0 for no effect and ±100 for the full control effect
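qHTS, 1536-well. 20nM enzyme, pH 7.5 HEPES/EDTA/Tween-20 buffer; 15 min compound preinc., RT. Start: 75uM H3(1-25), 70uM AcCoA, 50uM ThioGlo1. Read Ex340/Em540 at t=0 (autofluorescence flag) and t=20 min.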
PI5P4K alpha inh: inhibitors of human PI5P4K alpha; P48426; PI5P4Kalpha enzyme, ADP-Glo luminescence, 60 min; hits give low values; max response, %; 330,000 tested, 1.2% active; active = max response of -50% or lower; inconclusive = between -30% and -50%; inactive = -30% or higher; also: value at the top dose of about 77 µM; % is scaled to controls: 0 for no effect and ±100 for the full control effect
Target sequence (P48426 whole entry, looked up): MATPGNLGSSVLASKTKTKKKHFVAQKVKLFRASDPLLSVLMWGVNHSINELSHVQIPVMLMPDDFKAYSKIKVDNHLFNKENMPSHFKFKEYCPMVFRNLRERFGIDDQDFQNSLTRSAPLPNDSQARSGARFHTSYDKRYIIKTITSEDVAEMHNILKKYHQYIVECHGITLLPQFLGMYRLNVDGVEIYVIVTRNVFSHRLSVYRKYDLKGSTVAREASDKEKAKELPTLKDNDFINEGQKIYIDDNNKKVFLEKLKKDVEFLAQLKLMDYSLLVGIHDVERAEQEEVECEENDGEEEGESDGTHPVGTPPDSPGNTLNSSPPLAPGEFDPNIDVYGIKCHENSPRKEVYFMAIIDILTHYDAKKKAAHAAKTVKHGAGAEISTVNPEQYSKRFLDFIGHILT
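Luminescence from ADP-Glo served as readout of PI5P4Kalpha activity in a qHTS format. Reaction: enzyme, substrate, compound, ATP at 5 microM final, 60 min at RT.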
Numbers without * were called inactive; ? = inconclusive; / = not tested or not shown; ! = a repeat was not active; [ ] = another dose, or the depositor's remark. Rows were chosen to be rich in hits. Some 7% of all compounds tested hit in one or more screens of this group. Unless noted, calls follow the shape of the dose curve; as a rule, active = well fitted curve in the direction sought with a large enough effect; inconclusive = small, poorly fitted or top-dose-only effect, or another doubt; inactive = no such curve, though single readings can be large; an effect the other way counts as inactive or inconclusive.

SMILES	BAZ2B block	PLK1 PBD inh	JMJD2A Tudor	HP1b chromo inh	GCN5L2 inh	PI5P4K alpha inh
O=C(CSc1nc(N2CCCCC2)nc(N2CCCCC2)n1)c1ccccc1	-3%	30µM*	8%[11.4 µM]	12%	-8%	4
N#CCSc1nnc(-c2ccc(S(=O)(=O)N3CCOCC3)cc2)n1CC1CCCO1 (stereo not drawn)	4%	-9%	89µM*	18%	-1%	3
CCn1c(=S)sc2nc(C)sc21	/	21µM*	-26%	-33%	/	/
CCOC(=O)c1c(NC(=O)CN2C(=O)NC3(CCC(C)CC3)C2=O)sc(C(=O)N(C)C)c1C (stereo not drawn)	5%	-2%	-26%	26%	-5%	5
COc1cncc(C#Cc2ccccn2)c1	/	-7%	/	/	/	-1
CCOc1ccccc1OCCN1CCC(Cc2ccccc2)CC1	56µM*	-1%	45µM*	-13%	-1%	-1
CCc1nc(NC(=O)NS(=O)(=O)c2ccccc2C(=O)OC)nc(OC)n1	1%	-11%	-14%	36%	0%	4
COc1ccc(NC(=S)c2ccc3ccccc3n2)cc1	11µM*	6.7µM*	40µM*	10µM*	-14%	-1
O=C(COC(=O)c1ccccn1)c1ccc(Br)cc1	25µM*	-1%	28µM*	18%	0%	/
Cc1ccc(Sc2ccc(CO)cc2[N+](=O)[O-])cc1	?	-5%	?	-22%	-12%	3
C=C(C)C(=O)OCCCCCCOc1ccc(C(=O)O)cc1	?	?	11µM*	?	1%	/
N#Cc1nc(-c2ccc(COc3ccccc3)o2)oc1N1CCCCC1	5µM*	/	?	?	-5%	/
COc1cc2nc(C3CCC3)n(NC(=O)COc3ccccc3)c(=O)c2cc1OC	0%	27µM*	?	-22%	-2%	/
COc1ccc(N2CCN(Cc3cc4c(cc3Br)OCCO4)CC2)cc1	13µM*	-5%	22µM*	?	-1%	9
CN1CCN(C2=C(Cl)C(=O)N(c3ccc(Cl)c(Cl)c3)C2=O)CC1	?	27µM*	22µM*	42%	-13%	5
CSc1ccc(/C=N/n2c(C3CCCCC3)n[nH]c2=S)cc1	?	-26%	?	?	-12%	3
Oc1ccc(-c2n[nH]c(=S)n2-c2ccc3c(c2)OCCO3)c(O)c1	-29%	-27%	10µM*	7%	-10%	?
Cc1oc(-c2ccc(C(=O)NCCC(C)C)cc2)nc1CS(=O)(=O)c1ccccc1	-11%	/	-22%	33%	-2%	/
CC(C)c1ccc(OCC(O)CN2CCN(c3ccc(F)cc3)CC2)cc1 (stereo not drawn)	-18%	/	79µM*	10%	1%	/
Cc1cc(C)c2c(c1)c(C)cc1nnc(SCC(=O)c3ccccc3)n12	-18%	/	-11%	55%	-2%	/
O=C(c1ccc(N2CCCCC2)c([N+](=O)[O-])c1)N(Cc1ccccc1)c1ccccn1	32µM*	2%	45µM*	?	?	3
COc1ccc(-c2csc(NC(=O)CS(=O)(=O)c3ccccc3)n2)cc1OC	/	3%	/	/	/	-10
O=C(NCc1ccco1)c1nc2ccccc2s1	-5%	-5%	-34%	12%	1%	/
CCOC(=O)c1oc2cc(O)ccc2c(=O)c1-c1ccccc1OC	-7%	-6%	4%	26%	-1%	-2
CCOC1(OCC)OC(c2ccccc2)=C(C#N)C(C=Cc2ccccc2)C1(OCC)OCC (stereo not drawn)	/	1%	/	/	/	-1
SMILES	BAZ2B block	PLK1 PBD inh	JMJD2A Tudor	HP1b chromo inh	GCN5L2 inh	PI5P4K alpha inh
CC1(C)N([O-])C2=C(c3ccccc3C2=O)[N+](=O)C1(C)C	13%	11µM*	-8%	-2%	-3%[0.501 µM]	4
O=C1C(=Cc2ccco2)C(=O)c2ccccc21	?	?	?	-16%	-4%	-25
C/C(=N\NC(=S)NCCc1ccccc1)c1cccs1	35µM*	-23%	?	?	-14%	32
CC(C)Oc1ccc(Cn2c(-c3ccco3)n[nH]c2=S)cc1	-35%	-18%	40µM*	-10%	-9%	0
COc1ccc(C(=O)COC(=O)c2ccc(Cl)nc2)cc1OC	9%	-3%	-3%	31%	1%	3
Cc1nn(CC(=O)N2CCC(N3CCCCC3)CC2)c(=O)c2c1sc1ccccc12	-12%[57.1 µM]	-20%	-7%	7%[57 µM]	-2%	6
O=C(CSc1ccccn1)Nc1ccc2[nH]c(=O)[nH]c2c1	-4%	27µM*	-16%	21%	-6%	-18
Cc1cccc[n+]1C1C(c2ccccc2)C(C#N)=C(C(=C=[N-])C#N)NC1(O)C1CC1 (stereo not drawn)	-35%	?	?	-19%	-8%	-74*
CSc1ccccc1NC(=O)CN(C)C(=O)COc1ncnc2ccccc12	/	-7%	-12%	29%	-2%	1
Cc1ccc(C)c(/C(O)=C2/C(=O)C(=O)N(CCN3CCOCC3)C2c2ccco2)c1 (stereo not drawn)	22µM*	?	79µM*	?	-4%	-2
COc1cc(C(=S)N2CCCC2)cc(OC)c1OS(=O)(=O)c1ccc(NC(C)=O)cc1	-28%	12µM*	?	?	3%	-26
Cc1cc(-c2csc(N)n2)c(C)n1Cc1ccco1	?	?	?	5%	?	?
COc1ccc(OCCNC2CCCC2)cc1	?	1%	79µM*	15%	-1%	0
O=C(N/C=C/c1ccccc1)Nc1ccc(Cl)cc1	-2%	-13%	-19%	15%	21%	-7
CCN1CCN(S(=O)(=O)c2ccc(OC)cc2)CC1	-13%	-17%	-10%	44%	-5%	-5
CCOC(=O)Cc1csc(NS(=O)(=O)c2ccccc2)n1	-4%[57.1 µM]	1%	-16%	18%	-12%	-11
O=C1/C(=C/c2ccccc2)SC(=S)N1CC(=O)N1CCCCC1c1cccnc1 (stereo not drawn)	32µM*	-15%	35µM*	-15%	-19%	-8
COc1ccc(Cn2c(CCC(=O)Nc3ccc(Br)c(C)c3)nc3cccnc32)cc1	-20%	/	-13%	25%	-9%	/
CC1CN(c2oc(COc3ccc(Cl)cc3Cl)nc2C#N)CC(C)O1 (stereo not drawn)	35µM*	0%	?	-49%	-3%	17
O=C(O)CSc1ncnc2c1oc1ccccc12	8%	-5%	-1%	13%	-3%	-2
